This note sets out measurements from PubChem BioAssay AID2778 (National Center for Advancing Translational Sciences (NCATS), 2010).

Results filed as inconclusive are left out. A number with no mark means an inactive call. Activity calls are given as the source filed them. The call rests on the fitted dose curve; in most records, active means well fitted inhibition curve with a large enough effect; inconclusive means small, poorly fitted or top-dose-only effect, or effect the other way; inactive means flat fitted curve, though single readings scatter.
On the % scale 0 is the no-effect control and ±100 the full control effect; potency means the concentration at half of the fitted maximal effect.

Menin (Homo sapiens), sequence (O00255 whole entry, looked up): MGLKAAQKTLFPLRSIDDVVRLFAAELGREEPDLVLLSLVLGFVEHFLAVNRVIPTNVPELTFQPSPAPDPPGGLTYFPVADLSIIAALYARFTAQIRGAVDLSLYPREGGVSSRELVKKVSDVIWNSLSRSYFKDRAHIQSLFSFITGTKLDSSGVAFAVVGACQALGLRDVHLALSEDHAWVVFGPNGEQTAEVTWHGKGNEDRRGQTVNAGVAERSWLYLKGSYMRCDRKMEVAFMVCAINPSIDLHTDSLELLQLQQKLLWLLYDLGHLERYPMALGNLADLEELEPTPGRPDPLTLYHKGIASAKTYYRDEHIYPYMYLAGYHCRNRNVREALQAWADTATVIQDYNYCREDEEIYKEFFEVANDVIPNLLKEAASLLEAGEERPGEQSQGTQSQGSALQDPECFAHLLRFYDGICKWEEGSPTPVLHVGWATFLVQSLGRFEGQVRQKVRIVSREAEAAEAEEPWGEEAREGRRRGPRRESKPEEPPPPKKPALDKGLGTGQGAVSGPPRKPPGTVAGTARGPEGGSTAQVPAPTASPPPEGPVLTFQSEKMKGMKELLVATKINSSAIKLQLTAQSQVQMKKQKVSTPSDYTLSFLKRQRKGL

This test deals with Menin (Homo sapiens) (UniProt O00255). Kind of test: Confirmation of Inhibitors Targeting the Menin-MLL Interaction in MLL Related Leukemias: Confirmation in an HTRF (commercial TR-FRET) Assay using His-tagged menin and biotin-labeled MLL peptide. The conditions noted are these: His-menin / biotin-MLL peptide binding; series mostly up to 126 µM; activity change, negative = inhibition: at the top concentration. In a few lines:
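Compounds were incubated 1 hr at ambient with a preformed His6-menin (200 nM)/biotinylated MLL-w.t. peptide (80 nM) complex in Tris pH 7.5 buffer; anti-His Eu-cryptate (3.5 nM) and SA-XL665 (10 nM) added, TR-FRET read after 1h.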
(Time-resolved FRET reads energy transfer from a long-lived donor to a nearby acceptor.)
`COCCNC(=O)C(OC(=O)c1nsc(Cl)c1Cl)C(C)C` (stereo not given): the “activity change, negative = inhibition” value is 5.03%.

Take `c1ccc(-c2ccc(-c3csnn3)cc2)cc1`: the “activity change, negative = inhibition” value is -8.86%.

On to `CN(CCOc1ccc(Cl)cc1)CC(O)c1ccccc1` (stereo not given), for which the “activity change, negative = inhibition” value was -2.63% [at 383 µM].

Turning to `CC(=O)O[C@H]1CSC[C@H]1NC(=O)c1ccccc1`, the “activity change, negative = inhibition” value is 5.21%.

With `O=C(O)CSc1cc(NS(=O)(=O)c2ccc(Br)cc2)c2ccccc2c1O`, the Potency was 89.1 µM (active).

Consider `COc1ccc(-c2csc(NC(=O)c3cc(-c4cccs4)nc4ccccc34)n2)c(OC)c1`, for which the “activity change, negative = inhibition” value is -9.61%.

`Cc1[nH]nc(-c2ccc(OCc3cnn(-c4ccccc4)c3)c(C)c2O)c1Oc1ccccc1`: the “activity change, negative = inhibition” value is -21.4%.

With `CC(=O)c1cccc(OCC(O)CNCC2COc3ccccc3O2)c1` (stereo not given), the “activity change, negative = inhibition” value is 6.05%.

Consider `CC(=O)c1c(O)cc(O)cc1CC(=O)O`, for which the “activity change, negative = inhibition” value is 2.69%.

On to `Cc1cccc(NC(=S)NC(NC(=O)OCc2ccccc2)C(Cl)(Cl)Cl)c1` (stereo not given), for which the “activity change, negative = inhibition” value was -17.5% [at 383 µM].

In the case of `Cc1cccc(Nc2nnc(SCC(=O)NC(=O)Nc3ccc4c(c3)OCCO4)s2)c1`, the “activity change, negative = inhibition” value was -25.2%.

Regarding `N=C1c2ccccc2CN1c1ccc(N2CCOCC2)c(S(=O)(=O)Nc2ccc(Cl)cc2)c1`, the Potency was 79.4 µM (active).

As for `O=C1C(Cl)=C(NC(=O)c2ccccc2)C(=O)C(Cl)=C1NC(=O)c1ccccc1`, the “activity change, negative = inhibition” value was -2.38% [at 383 µM].

Take `CCc1cc2c(N3CCN(c4nnc(CC)s4)CC3)ncnc2s1`: the Potency was 25.1 µM (active).

Take `COc1ccc(N(CC(=O)NC2CC3CCC2C3)S(=O)(=O)c2ccc(C)cc2)cc1OC` (stereo not given): the “activity change, negative = inhibition” value is 5.88%.

`Cc1ccc(NC(=O)CN(C)C(=O)COc2cccc3cccnc23)cc1`: the “activity change, negative = inhibition” value is -4.79% [at 383 µM].

Take `Cc1ccc(/C=C2\SC(=S)N(CC(=O)Nc3ncc(Cc4ccccc4Cl)s3)C2=O)cc1`: the “activity change, negative = inhibition” value is -18.7% [at 383 µM].

For the compound `CCOC(=O)Cn1c2ccccc2n2nc(CCC(=O)O)c(=O)nc12`, the “activity change, negative = inhibition” value is -0.0741%.

Consider `C=CCN(CC=C)S(=O)(=O)c1ccc(NC(=S)NC(=O)/C=C/c2cccc3ccccc23)cc1`, for which the “activity change, negative = inhibition” value is -9.11%.

With `N#CC1=C(N)OC2=C(C(=O)CC(c3ccco3)C2)C1c1ccc(OCc2c(F)cccc2Cl)cc1` (stereo not given), the “activity change, negative = inhibition” value is -26.1% [at 383 µM].

Regarding `Oc1ccc2ccccc2c1N=Nc1nccs1`, the “activity change, negative = inhibition” value was 12.6%.

Regarding `CCc1ccc(NC(=O)CSc2nc(O)cc(=O)n2C2CCCC2)cc1`, the “activity change, negative = inhibition” value is -14.9%.

Turning to `COc1ccc(NC(=O)NC2(C(=O)N3CCOCC3)CCCCC2)cc1`, the “activity change, negative = inhibition” value was -4.37%.

As for `O=S(=O)(c1ccc(-c2csc(Nc3ccc(Br)cc3)n2)cc1)N1CCCC1`, the “activity change, negative = inhibition” value was -9% [at 383 µM].

Turning to `O=C(Nc1nnc(SCc2ccc(F)cc2)s1)c1ccc2c(c1)C(=O)N(c1ccccc1Cl)C2=O`, the “activity change, negative = inhibition” value was -21.6% [at 383 µM].

With `O=C(N1CCOCC1)N1CCN(S(=O)(=O)c2ccc(Cl)cc2)CC1`, the “activity change, negative = inhibition” value is 5.87%.

As for `Cc1cnc(CNc2ccnc(-c3ccoc3)n2)cn1`, the “activity change, negative = inhibition” value was -2.59% [at 383 µM].

For `Cc1cc2c(N)cccc2nn1`, the “activity change, negative = inhibition” value was 16.7%.

As for `CCc1ccc(CNC(=O)CCS(=O)(=O)Cc2ccccc2F)cc1`, the “activity change, negative = inhibition” value was 3.6%.

With `COC(=O)c1ccccc1NC1=C/C(=N\S(=O)(=O)c2ccc(C(=O)O)cc2)c2ccccc2C1=O`, the “activity change, negative = inhibition” value was -21.4% [at 383 µM].

As for `COC(=O)[C@H](C)NC(=O)c1cc2c(cn1)[nH]c1ccccc12`, the Potency is 50.1 µM (active).

For `Cc1ccc(NS(=O)(=O)c2csc(C(N)=O)c2)cc1C`, the “activity change, negative = inhibition” value is 3.15% [at 383 µM].

`COc1ccc(NC(=O)N2CC[C@@]3(CCCN(C(=O)c4csnn4)C3)C2)cc1`: the “activity change, negative = inhibition” value was -2.47%.

On to `O=C(CCC1CCCCC1)NCCN1C2=NC[C@H](Cc3ccc(O)cc3)N2C[C@H]1Cc1ccc(O)cc1`, for which the “activity change, negative = inhibition” value is -15.4% [at 383 µM].

As for `CCc1oc2ccccc2c1C(=O)c1cc(Br)c(O)c(Br)c1`, the “activity change, negative = inhibition” value is -10.4%.
